Several values for one entry are separate records, joined by “and”; a condition that tells them apart may be missing. Identical values can stand only once. Results filed as inconclusive are left out. More than one record can exist for a structure, and the calls need not agree. Activity calls are given as the source filed them. Unless noted, calls follow the shape of the dose curve; as a rule, active = well fitted curve in either direction with a large enough effect (not every such curve was filed as active); inconclusive = small, poorly fitted or top-dose-only effect, or another doubt; inactive = flat fitted curve, though single readings scatter.
Legend:
[1] = AP1 Signaling Pathway (AID 357); settings: ME-180 AP-1-bla reporter, EGF-induced, beta-lactamase ratio, 5 h; also: % is scaled to controls: 0 for no effect and ±100 for the full control effect
In short: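 AP-1-bla ME-180 cells with beta-lactamase reporter under AP-1 response element, stimulated with EC50 EGF; compounds titrated, 5 hours at 37 degrees Celsius. CCF4 read at 460/530 nm ratio; positive and negative modulators judged by AC50.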

[2] = target: Cytochrome P450 1A2 (Homo sapiens) (UniProt P05177); test: p450-cyp1a2 (AID 410; calls by dose curve; also: potency is read from the fitted curve at half-maximal effect;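 as to activity change, negative = inhibition: -100% = full effect of reference inhibitor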); settings: recombinant CYP1A2, luciferin-ME demethylation, luminescence; series mostly up to 57 µM
Chain of Cytochrome P450 1A2 (Homo sapiens) (P05177 whole entry, looked up): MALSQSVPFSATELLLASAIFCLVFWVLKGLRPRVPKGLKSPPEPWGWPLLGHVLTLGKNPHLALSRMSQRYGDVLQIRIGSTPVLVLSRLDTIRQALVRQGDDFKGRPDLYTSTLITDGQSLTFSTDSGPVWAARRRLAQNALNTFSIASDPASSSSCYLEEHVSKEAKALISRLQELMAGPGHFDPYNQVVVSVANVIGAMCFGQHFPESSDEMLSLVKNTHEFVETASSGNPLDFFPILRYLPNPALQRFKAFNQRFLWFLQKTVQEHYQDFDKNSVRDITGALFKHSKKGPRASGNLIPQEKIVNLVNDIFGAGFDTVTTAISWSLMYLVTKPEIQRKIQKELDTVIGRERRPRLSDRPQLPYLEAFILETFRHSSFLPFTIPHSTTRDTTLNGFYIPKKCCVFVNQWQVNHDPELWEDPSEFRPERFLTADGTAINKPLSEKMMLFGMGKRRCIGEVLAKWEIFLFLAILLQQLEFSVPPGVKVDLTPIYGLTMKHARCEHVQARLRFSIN
In short: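 Inhibition was calculated relative to 57 uM furafylline (full inhibition). The reaction used human CYP1A2 at 20nM with Luciferin-ME at its Km, 100uM, driven by an NADPH-regenerating system for 60 min at room temperature.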

[3] = NFAT Signaling Pathway (AID 444); settings: Jurkat NFAT-bla M1, carbachol, beta-lactamase ratio, 5 h;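 also: carbachol stimulus at about its EC50 of 1 µM final; % is scaled to controls: 0 for no effect and ±100 for the full control effect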
In short: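 Jurkat cells with NFAT-driven β-lactamase reporter and co-expressed M1 receptor, stimulated with carbachol (final 1 uM, ~EC50), compound titration, 5 h at 37 °C. CCF4 loaded 1 h at RT; 460/530 nm ratio gave %activity and AC50.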

[4] = Stat Signaling Pathway (AID 446); settings: ME-180 (cervical carcinoma) SIE beta-lactamase reporter, IL-6 stimulated, 5 h;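 also: ME-180 cervical cancer cells given 40 pM IL-6 alongside compound; SIE-controlled beta-lactamase reporter measured as 460/530 nm FRET emission ratio; % is scaled to controls: 0 for no effect and ±100 for the full control effect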
In short: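 IL-6/STAT signaling read in ME-180 cells via an SIE beta-lactamase reporter. Stimulus was 40 pM IL-6 (its AC50) for 5 hrs, so both activation and inhibition register.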

[5] = target: Glucocorticoid receptor (Homo sapiens) (UniProt P04150); test: GR-GFP Redistribution (AID 450;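 active = compounds whose dose series gives a full or clear partial fitted curve of increased nuclear translocation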; also: potency is read from the fitted curve at half-maximal effect); settings: U2OS GR-GFP nuclear translocation, laser cytometry, 2 h
Chain of Glucocorticoid receptor (Homo sapiens) (P04150 whole entry, looked up, the tested form may be a part): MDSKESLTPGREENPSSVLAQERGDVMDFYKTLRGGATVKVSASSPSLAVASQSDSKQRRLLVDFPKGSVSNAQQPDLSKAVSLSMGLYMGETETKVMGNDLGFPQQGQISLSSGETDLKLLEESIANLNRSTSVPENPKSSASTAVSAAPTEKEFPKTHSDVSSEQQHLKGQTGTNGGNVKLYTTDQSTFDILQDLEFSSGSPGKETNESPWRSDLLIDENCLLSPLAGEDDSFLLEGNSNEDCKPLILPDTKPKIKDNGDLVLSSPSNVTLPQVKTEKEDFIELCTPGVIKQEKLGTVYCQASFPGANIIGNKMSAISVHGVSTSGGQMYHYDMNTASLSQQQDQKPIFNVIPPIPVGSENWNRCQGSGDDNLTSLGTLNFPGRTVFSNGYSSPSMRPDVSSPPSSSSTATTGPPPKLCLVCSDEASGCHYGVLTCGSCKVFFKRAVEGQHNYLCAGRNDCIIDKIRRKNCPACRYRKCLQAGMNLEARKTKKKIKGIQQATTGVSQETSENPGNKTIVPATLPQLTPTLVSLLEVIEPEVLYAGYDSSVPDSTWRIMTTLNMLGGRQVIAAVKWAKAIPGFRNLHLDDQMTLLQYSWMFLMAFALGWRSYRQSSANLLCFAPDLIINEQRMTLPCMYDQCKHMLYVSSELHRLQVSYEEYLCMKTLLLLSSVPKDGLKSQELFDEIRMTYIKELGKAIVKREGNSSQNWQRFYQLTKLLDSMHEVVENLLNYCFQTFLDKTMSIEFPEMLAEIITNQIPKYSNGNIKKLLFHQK

[6] = target: Glucocorticoid receptor (Homo sapiens) (UniProt P04150); test: GR-EFC Redistribution (AID 451; calls by dose curve; also: potency is read from the fitted curve at half-maximal effect); settings: CHO-K1 GR-EFC translocation, beta-gal luminescence, 2 h
In short: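 CHO-K1 cells expressing nuclear EA and GR-ED fragments of b-gal; compounds titrated up to 46 uM final, 2 h at 37 C. GR nuclear translocation read as complemented b-gal luminescence after 1 h RT detection.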

[7] = target: Mitogen-activated protein kinase 10 (Mus musculus) (UniProt Q61831); test: JNK3 AlphaScreen Assay (AID 530); settings: JNK3 lysate, c-Jun phosphorylation; series mostly up to 57.1 µM;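 also: kinase came from lysate of stimulated human HepG2 cells; signal reports phosphorylation of biotinylated GST-cJun 1-79 at Ser73 with 10 µM ATP; % is scaled to controls: 0 for no effect and ±100 for the full control effect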
In short: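 qHTS format: compounds tested as titrations against IL-1beta/TNF-alpha-activated HepG2 lysate JNK3 with biotin-GST-cJun substrate and 10 uM ATP at room temperature. Loss of anti-phospho-cJun AlphaScreen signal indicates inhibition.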

[8] = target: Pyruvate kinase (Leishmania mexicana) (UniProt Q27686); test: qHTS Validation Assay for Inhibitors of Leishmania Mexicana Pyruvate Kinase (AID 945; active = well fitted curve in the direction sought with a large enough effect; an effect the other way counts as inactive or inconclusive;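 also: 0% = DMSO only neutral control wells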); settings: purified L. mexicana pyruvate kinase, enzyme activity, E451W mutant enzyme; series mostly up to 57.5 µM
Chain of Pyruvate kinase (Leishmania mexicana) (Q27686 2-499 E452W): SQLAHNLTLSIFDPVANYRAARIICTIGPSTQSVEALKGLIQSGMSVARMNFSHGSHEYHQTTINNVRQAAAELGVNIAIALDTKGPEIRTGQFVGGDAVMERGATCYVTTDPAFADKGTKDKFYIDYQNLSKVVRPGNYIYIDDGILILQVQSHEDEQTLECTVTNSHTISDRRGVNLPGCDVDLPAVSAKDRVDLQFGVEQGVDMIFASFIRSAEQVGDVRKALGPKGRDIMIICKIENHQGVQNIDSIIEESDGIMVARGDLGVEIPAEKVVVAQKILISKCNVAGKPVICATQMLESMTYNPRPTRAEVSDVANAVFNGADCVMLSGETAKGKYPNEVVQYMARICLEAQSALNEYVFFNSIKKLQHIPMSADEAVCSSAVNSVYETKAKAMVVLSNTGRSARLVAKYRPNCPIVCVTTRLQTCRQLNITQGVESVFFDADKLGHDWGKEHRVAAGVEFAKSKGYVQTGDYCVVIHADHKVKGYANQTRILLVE
In short: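 Eight-point qHTS titrations in triplicate, data normalized to DMSO neutral control. Reaction: 0.2 nM LmPYK E451W mutant, 0.5 mM PEP, 0.1 mM ADP, 7 mM MgCl2, pH 7.2, one hour at room temperature; luminescent ATP detection.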

[9] = target: Pyruvate kinase PKM (Homo sapiens) (UniProt P14618); test: qHTS Assay for Activators of Human Muscle Pyruvate Kinase (AID 954; active = well fitted curve in the direction sought with a large enough effect, not every such curve was filed as active;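 also: 0% = uninhibited enzyme and -100% = no enzyme or full thiadiazolimine inhibition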); settings: purified human muscle pyruvate kinase, luciferase-coupled luminescence, 1 h; series mostly up to 57.5 µM
Chain of Pyruvate kinase PKM (Homo sapiens) (P14618 whole entry, looked up): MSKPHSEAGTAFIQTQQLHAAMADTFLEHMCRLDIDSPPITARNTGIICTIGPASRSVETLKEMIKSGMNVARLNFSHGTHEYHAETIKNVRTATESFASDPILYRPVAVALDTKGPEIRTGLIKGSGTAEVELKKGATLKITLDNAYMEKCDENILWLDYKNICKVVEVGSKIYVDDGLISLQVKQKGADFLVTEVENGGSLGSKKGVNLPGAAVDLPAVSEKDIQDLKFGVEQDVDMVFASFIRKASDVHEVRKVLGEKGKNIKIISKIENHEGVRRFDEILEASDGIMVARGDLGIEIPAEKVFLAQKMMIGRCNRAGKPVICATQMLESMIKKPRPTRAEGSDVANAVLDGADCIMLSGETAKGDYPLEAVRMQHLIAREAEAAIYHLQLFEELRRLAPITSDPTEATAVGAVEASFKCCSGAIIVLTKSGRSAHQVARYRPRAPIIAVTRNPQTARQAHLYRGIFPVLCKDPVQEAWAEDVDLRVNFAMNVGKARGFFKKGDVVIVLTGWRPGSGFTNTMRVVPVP
In short: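 Enzyme was run at intermediate activity so both inhibitors and activators could be detected. ATP formed from ADP and PEP by 0.1 nM human PKM2 during a 1 h room-temperature incubation was quantified by coupled luciferase luminescence.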

[10] = target: Alpha-galactosidase A (Homo sapiens) (UniProt P06280); test: Counterscreen for Glucocerebrosidase Inhibitors: qHTS Assay for Human alpha-Galactosidase at pH 4.5 (AID 992; active = well fitted curve in the direction sought with a large enough effect; an effect the other way counts as inactive or inconclusive; also: 0% is about no effect); settings: purified enzyme, fluorogenic substrate; series mostly up to 76.9 µM
Chain of Alpha-galactosidase A (Homo sapiens) (P06280 whole entry, looked up): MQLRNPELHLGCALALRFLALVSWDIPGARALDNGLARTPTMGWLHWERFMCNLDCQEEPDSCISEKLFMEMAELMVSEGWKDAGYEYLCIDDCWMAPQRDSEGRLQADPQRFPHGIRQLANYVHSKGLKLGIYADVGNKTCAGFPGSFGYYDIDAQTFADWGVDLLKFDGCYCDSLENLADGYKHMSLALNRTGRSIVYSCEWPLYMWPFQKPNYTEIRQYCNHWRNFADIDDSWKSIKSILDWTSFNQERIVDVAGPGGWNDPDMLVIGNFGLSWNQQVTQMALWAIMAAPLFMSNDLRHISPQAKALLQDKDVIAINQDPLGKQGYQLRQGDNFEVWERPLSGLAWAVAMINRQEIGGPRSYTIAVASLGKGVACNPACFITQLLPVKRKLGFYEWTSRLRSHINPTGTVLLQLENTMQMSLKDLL
In short: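 Read-out is 4-methylumbelliferone fluorescence (365 nm excitation, 440 nm emission) after a pH 10 NaOH/glycine stop. Reactions held 2 nM enzyme and 80 uM substrate at pH 4.5 for 20 min at room temperature.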

[11] = target: alpha-glucosidase (Oryza sativa, rice) (UniProt Q653V4); test: Counterscreen for Glucocerebrosidase Inhibitors: qHTS Assay for Rice alpha-Glucosidase at pH 5.0 (AID 997; active = well fitted curve in the direction sought with a large enough effect; an effect the other way counts as inactive or inconclusive;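 also: 0% = full activity with enzyme and -100% = basal without enzyme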); settings: rice alpha-glucosidase enzyme activity; series mostly up to 76.9 µM
In short: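 Rice alpha-glucosidase (4 nM final) with 400 uM 4-methylumbelliferyl-alpha-D-glucopyranoside in citrate buffer pH 5.0, 20 min at room temperature, stopped at pH 10; fluorescence 365/440 nm, compounds 0.7 nM–77 uM, AC50 from Hill fits.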

[12] = qHTS Assay for Lipid Storage Modulators (AID 1519; calls by dose curve); settings: Drosophila S3 cells, BODIPY lipid droplet/cell ratio, laser cytometry, cells loaded with oleic acid; for activity change, negative = inhibition: at 25.7 µM (top of the series)
In short: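 Cells seeded at 5,000 per well were treated with compounds over a concentration series and loaded with oleic acid (400 uM, as added). Lipid droplet fluorescence (488 nm excitation, 500-530 nm channel) was read by laser-scanning cytometry and normalized to 20 uM Triacsin C.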

[13] = target: Ubiquitin carboxyl-terminal hydrolase 1 (Homo sapiens) (UniProt O94782); test: Inhibitors of USP1/UAF1: Pilot qHTS (AID 504865; active = well fitted curve in the direction sought with a large enough effect; an effect the other way counts as inactive or inconclusive;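 also: rhodamine fluorescence freed from ubiquitin-rhodamine substrate followed over time; top concentration of the series differs between compounds; % is scaled to controls: 0 for no effect and ±100 for the full control effect; nearly all actives have a fitted effect of over 35% in size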); settings: purified USP1/UAF1, Ub-rhodamine cleavage fluorescence; series mostly up to 54.9 µM
Chain of Ubiquitin carboxyl-terminal hydrolase 1 (Homo sapiens) (O94782 whole entry, looked up): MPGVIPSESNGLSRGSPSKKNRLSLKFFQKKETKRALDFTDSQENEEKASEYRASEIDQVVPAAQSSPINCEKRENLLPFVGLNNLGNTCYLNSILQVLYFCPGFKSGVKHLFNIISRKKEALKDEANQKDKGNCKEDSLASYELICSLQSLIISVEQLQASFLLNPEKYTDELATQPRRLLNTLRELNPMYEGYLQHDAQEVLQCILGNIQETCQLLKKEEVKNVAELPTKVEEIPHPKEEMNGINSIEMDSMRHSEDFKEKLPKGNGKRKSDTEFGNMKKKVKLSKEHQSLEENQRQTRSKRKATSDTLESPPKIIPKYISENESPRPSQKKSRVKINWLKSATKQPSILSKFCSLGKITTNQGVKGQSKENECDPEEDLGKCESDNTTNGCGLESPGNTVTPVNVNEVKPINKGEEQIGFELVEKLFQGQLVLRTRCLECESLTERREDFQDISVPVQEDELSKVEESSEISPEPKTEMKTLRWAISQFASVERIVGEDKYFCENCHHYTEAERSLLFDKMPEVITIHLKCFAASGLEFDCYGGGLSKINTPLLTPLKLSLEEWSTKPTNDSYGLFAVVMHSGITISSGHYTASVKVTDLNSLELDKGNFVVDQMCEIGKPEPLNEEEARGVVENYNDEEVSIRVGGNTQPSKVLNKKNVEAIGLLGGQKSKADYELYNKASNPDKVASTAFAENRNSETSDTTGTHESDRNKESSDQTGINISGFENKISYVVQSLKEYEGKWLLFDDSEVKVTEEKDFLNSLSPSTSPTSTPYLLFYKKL
In short: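 USP1/UAF1 complex at 1 nM preincubated 15 min at room temperature with compound, then Ub-Rho substrate added at 150 nM final. Fluorescence (480/540 nm) read kinetically in 50 mM HEPES pH 7.8, 0.5 mM EDTA, 1 mM TCEP, 0.1 mg/ml BSA, 0.01% Tween-20.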

[14] = target: 3',5'-cyclic-AMP phosphodiesterase 4B (Homo sapiens) (UniProt Q07343); test: qHTS Assay for Inhibitors of PDE-IV (AID 607; active = well fitted activation curve with a large enough effect in the main read-out, with a control signal flat, not every such curve was filed as active; also: % of control where 0% means no effect); settings: HEK293 ACTOne CNG channel cells, membrane potential fluorescence; series mostly up to 22.9 µM
Chain of 3',5'-cyclic-AMP phosphodiesterase 4B (Homo sapiens) (Q07343 whole entry, looked up): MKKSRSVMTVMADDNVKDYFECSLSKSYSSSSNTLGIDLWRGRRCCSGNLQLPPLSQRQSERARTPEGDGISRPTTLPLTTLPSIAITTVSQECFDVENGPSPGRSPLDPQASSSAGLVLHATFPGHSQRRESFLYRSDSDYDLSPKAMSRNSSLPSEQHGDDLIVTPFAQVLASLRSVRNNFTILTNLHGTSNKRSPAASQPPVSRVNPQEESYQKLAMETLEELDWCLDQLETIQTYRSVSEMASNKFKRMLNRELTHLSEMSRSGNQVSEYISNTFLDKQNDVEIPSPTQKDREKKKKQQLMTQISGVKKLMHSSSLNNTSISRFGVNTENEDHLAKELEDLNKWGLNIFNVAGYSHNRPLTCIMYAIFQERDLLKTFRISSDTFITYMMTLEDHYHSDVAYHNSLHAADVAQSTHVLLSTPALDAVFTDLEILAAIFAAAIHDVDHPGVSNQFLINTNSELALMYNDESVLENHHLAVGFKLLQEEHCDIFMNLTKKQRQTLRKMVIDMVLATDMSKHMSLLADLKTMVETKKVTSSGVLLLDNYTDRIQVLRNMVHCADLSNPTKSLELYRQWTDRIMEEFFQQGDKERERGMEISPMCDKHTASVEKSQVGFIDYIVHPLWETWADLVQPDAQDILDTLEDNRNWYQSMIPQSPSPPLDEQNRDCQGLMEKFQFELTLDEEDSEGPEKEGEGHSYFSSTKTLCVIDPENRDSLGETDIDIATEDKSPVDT
In short: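 Live HEK293 cells with a modified cyclic nucleotide-gated (CNG) channel report intracellular cAMP via membrane-potential dye fluorescence (ex 535/em 590 nm). Endogenous PDE-IV was targeted. Compounds were tested at up to 22.9 uM final; RO 20-1724 100 uM served as control.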

[15] = target: ATP-dependent 6-phosphofructokinase (Trypanosoma brucei brucei) (UniProt O15648); test: qHTS Assay to Find Inhibitors of T. brucei phosphofructokinase: hit validation (AID 492961; active = well fitted curve in the direction sought with a large enough effect; an effect the other way counts as inactive or inconclusive); settings: T. brucei PFK, ADP-Glo luminescence; series mostly up to 24.3 µM
Chain of ATP-dependent 6-phosphofructokinase (Trypanosoma brucei brucei) (O15648 whole entry, looked up): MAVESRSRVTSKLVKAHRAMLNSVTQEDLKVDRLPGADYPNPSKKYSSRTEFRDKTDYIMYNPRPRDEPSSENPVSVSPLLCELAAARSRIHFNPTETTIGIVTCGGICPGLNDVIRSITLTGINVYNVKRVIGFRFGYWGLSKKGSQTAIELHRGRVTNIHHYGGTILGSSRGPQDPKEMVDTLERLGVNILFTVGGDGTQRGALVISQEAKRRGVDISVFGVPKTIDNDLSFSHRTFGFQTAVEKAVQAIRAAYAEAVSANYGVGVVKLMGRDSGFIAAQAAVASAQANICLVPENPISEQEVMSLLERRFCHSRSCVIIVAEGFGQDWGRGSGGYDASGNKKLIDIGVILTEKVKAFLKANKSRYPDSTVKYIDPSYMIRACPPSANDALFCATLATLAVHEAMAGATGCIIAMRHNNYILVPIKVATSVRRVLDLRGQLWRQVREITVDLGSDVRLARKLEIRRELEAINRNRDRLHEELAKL
In short: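 Inhibition of parasite PFK is measured as reduced ADP formation, quantified via luciferase after ATP depletion. Assay used 0.1 mM ATP, 0.5 mM F6P, 1.25 nM enzyme, 45 min incubation.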

[16] = target: Luciferin 4-monooxygenase (Photinus pyralis) (UniProt P08659); test: Biochemical firefly luciferase enzyme assay for NPC (AID 624030; active = well fitted curve in the direction sought with a large enough effect; an effect the other way counts as inactive or inconclusive;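 also: purified P. pyralis luciferase at 10 nM with luciferin and ATP substrate; 0% = DMSO and -100% = full luciferase inhibition by PTC124 control; nearly all actives have a fitted effect of over 70% in size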); settings: purified P. pyralis luciferase, luminescence, 5 min; series mostly up to 58.6 µM
In short: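 Purified P. pyralis luciferase at 10 nM in 50 mM Tris Acetate (final), luminescence read within 5 minutes of enzyme addition to compounds. Activity normalised to PTC124 versus DMSO; concentration-response curves classed by r2, magnitude and activity.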

[17] = qHTS profiling for inhibitors of Plasmodium falciparum proliferation (AID 504749; active = well fitted curve in the direction sought with a large enough effect; an effect the other way counts as inactive or inconclusive; also: potency is read from the fitted curve at half-maximal effect;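 as to activity, negative = inhibition: 0% = DMSO vehicle and full inhibition = artemisinin control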; as to all read-outs here: nearly all actives have a fitted effect of over 60% in size); settings: P. falciparum in erythrocytes, SYBR Green DNA, 72 h; for activity, negative = inhibition: at 28.7 µM (top of the series)
In short: (§1)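 Readout was DNA-dye fluorescence from lysed cultures, ex 485/em 535 nm. Parasitized red cells had grown 72 h with compound; data scaled between 0.29 uM artemisinin and DMSO wells and corrected using vehicle-only plates.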

AS120 = test: as above; settings: P. falciparum in erythrocytes, SYBR Green DNA, 72 h; series mostly up to 28.7 µM
In short: as §1

CP250 = test: as above; settings: P. falciparum in erythrocytes, SYBR Green DNA, 72 h; series mostly up to 12.8 µM
In short: as §1

[18] = measured here: cell count channel max response
[19] = measured here: lipid channel max response

CCCCCN(CCCCC)C(=O)[C@H](CCC(=O)O)NC(=O)c1ccc(Cl)c(Cl)c1
-25%: max response [12, 19]
-23.7%: max response [12, 18]
inactive: activity change, negative = inhibition ([1]; at 17.2 µM (top of the series)) -2.01% | activity change, negative = inhibition ([1]; at 38 µM (top of the series)) 3.64% | Potency [2] | activity change, negative = inhibition ([3]; at 17.2 µM (top of the series)) -6.01% | activity change, negative = inhibition ([3]; at 38 µM (top of the series)) -3.5% | activity, negative = inhibition ([4]; at 17.2 µM (top of the series)) -27.7% | activity, negative = inhibition ([4]; at 38 µM (top of the series)) -25.5% | Potency [5] > 46 µM and > 20.6 µM | Potency [6] > 46 µM and > 20.6 µM | Potency [7] | outcome [8] | outcome [9] | outcome [10] | outcome [11] | activity change, negative = inhibition [12] -1.39% | Potency [13]

C[C@@](N)(Cc1ccc(O)c(O)c1)C(=O)O
6.8%: max response [12, 18]
-7.65%: max response [12, 19]
inactive: activity change, negative = inhibition ([1]; at 17.2 µM (top of the series)) 0.401% | activity change, negative = inhibition ([1]; at 38 µM (top of the series)) 5.17% and -4.03% | Potency [2] | activity change, negative = inhibition ([3]; at 17.2 µM (top of the series)) -8.05% | activity change, negative = inhibition ([3]; at 38 µM (top of the series)) 7.56% and -10% | activity, negative = inhibition ([4]; at 17.2 µM (top of the series)) 0.151% | activity, negative = inhibition ([4]; at 38 µM (top of the series)) -17.9% and -0.208% | Potency [7] | Potency [14] | outcome [8] | outcome [9] | outcome [10] | outcome [11] | activity change, negative = inhibition [12] -1.42% | Potency [13]

C[C@@H](CCc1ccccc1)NC[C@H](O)c1ccc(O)c(C(N)=O)c1
inactive: activity change, negative = inhibition ([1]; at 17.2 µM (top of the series)) 10.2% | activity change, negative = inhibition ([1]; at 38 µM (top of the series)) 8.69% | Potency [2] | activity change, negative = inhibition ([3]; at 17.2 µM (top of the series)) -19.2% | activity change, negative = inhibition ([3]; at 38 µM (top of the series)) -1.34% | activity, negative = inhibition ([4]; at 17.2 µM (top of the series)) -0.55% | activity, negative = inhibition ([4]; at 38 µM (top of the series)) 4.03% | Potency [5] > 46 µM and > 20.6 µM | Potency [6] > 46 µM and > 20.6 µM | Potency [7] | Potency [14] | outcome [8] | outcome [9] | outcome [11] | activity change, negative = inhibition [12] -1.75% | outcome [15] | Potency [13] | outcome [16] | Potency (AS120) | Potency (CP250)
active: Potency ([17]; parasite line B) 10 µM
-10.3%: max response [12, 18]
-13.3%: max response [12, 19]

CO/N=C(\C(=O)N[C@@H]1C(=O)N2C(C(=O)O)=C(COC(C)=O)CS[C@@H]12)c1csc(N)n1
-14.1%: max response [12, 18]
-14.6%: max response [12, 19]
inactive: activity change, negative = inhibition ([1]; at 17.2 µM (top of the series)) -5.85% | activity change, negative = inhibition ([1]; at 38 µM (top of the series)) -1.56% | activity change, negative = inhibition ([3]; at 17.2 µM (top of the series)) -7.64% | activity change, negative = inhibition ([3]; at 38 µM (top of the series)) 3.41% | activity, negative = inhibition ([4]; at 17.2 µM (top of the series)) 3.57% | activity, negative = inhibition ([4]; at 38 µM (top of the series)) -20.5% | Potency [5] > 46 µM and > 20.6 µM | Potency [7] | Potency [14] | outcome [8] | outcome [10] | outcome [11] | activity change, negative = inhibition [12] -0.702% | outcome [15] | Potency [13] | outcome [16] | activity, negative = inhibition ([17]; parasite line A) 7.66% | activity, negative = inhibition ([17]; parasite line B) -2.07% | Potency (AS120) | Potency (CP250)
inactive and 12.6 µM (active): Potency [2]
